The whole screen tested about 190,000 compounds, of which about 3,500 (1.8%) were called active. For the sample, actives were picked, then their nearest neighbours and some compounds at random. A number with no mark means an inactive call.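 How the source made its calls: active means inhibition above a set limit, 3 SD over mean compound inhibition (cut at about 8.4% in these data); inactive means the rest.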

A short description of the test: RAM signaling blockers in budding yeast – dse1pr::URA3 reporter, 5-FOA selection, primary screen (AID 868).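 Further: 0% = DMSO-only wells with no growth and 100% = 10 µM 1-NA-PP1 full growth; inhibition rescues growth on 5-FOA so higher OD means more RAM inhibition.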 The conditions noted are these: S. cerevisiae dse1pr::URA3 reporter, 5-FOA growth OD615, 2 d; at 50 µM; active compounds read high; analog-sensitive cbk1-as2 kinase mutant strain.
As to `Cc1noc(C)c1COc1ccc2ccc(=O)oc2c1`, the inhibition is 0.12%. Under `CCOC(=O)c1cnc(-n2nc(C)cc2C)nc1-n1nc(C)cc1C` stands 1.58%; under `COC(=O)c1ccc(NC(=S)Nc2cccc(C)n2)cc1`, 3.21%; under `CCc1c(C)sc(NC(=O)c2ccc(Br)o2)c1C(=O)OC`, 9.13% (active). For `CC1CCN(C(=S)c2cccc([N+](=O)[O-])c2)CC1` the value was -0.74%.

As for `O=C(COc1ccc(NC(=O)c2ccccc2[N+](=O)[O-])cc1)c1ccc(F)cc1`, the inhibition is 6.75%. Turning to `CCOC(=O)c1sc2nc(CSc3ccccc3)[nH]c(=O)c2c1C`, the inhibition is 2.26%. Consider `O=C(COC(=O)c1ccc(Cl)nc1)NCc1cccs1`, for which the inhibition is 1%. Under `COCCN(C(=O)c1ccco1)c1nnc(-c2ccc(OC)cc2)s1` stands 4.86%.

Take `O=C(CN1CCN(Cc2ccc(F)cc2Cl)C1=O)NCc1cccs1`: the inhibition was 0.13%. For the molecule `CN(c1ccccc1)c1ccc(/C=c2\s/c(=C(/C#N)C(=O)C(C)(C)C)n(Cc3ccco3)c2=O)cc1`, the inhibition is 22.5% (active). For `CCOC(=O)c1cc2occc2n1CC(=O)NC1CCC(C)CC1` (centres undefined) the value was 1.74%.

Regarding `C=CCOC(=O)C1=C[C@@H](c2ccccc2)C[C@@H](OCc2ccc(CO)cc2)O1`, the inhibition is 1.5%. With `COc1ccc(Sc2nc(-c3ccccc3)ncc2OC)cc1`, the inhibition was 4.55%. For `O=C(CSCC(=O)Nc1cccc([N+](=O)[O-])c1)Nc1ccccc1` the value was 0.64%. Under `Nc1ccc(-c2nnc(-c3ccc(-c4ccccc4)cc3)o2)cc1` stands 6.59%.

For the molecule `O=C1CCC(CCC(=O)N2CCCC(C(=O)c3ccc(Cl)cc3)C2)=NN1` (centres undefined), the inhibition was 2.49%.

Turning to `COc1ccccc1NC(=O)CN1CCN(S(=O)(=O)c2ccc(Br)cc2)CC1`, the inhibition was 0.23%. Under `CCOc1ccc(-n2c(O)c(/C=N/Nc3nc(C)cc(C)n3)c3ccccc3c2=O)cc1` stands 3.13%; under `C=CCn1c(SCC(=O)CC(=O)OCC)nc2cc(C(=O)N3CCC(C(N)=O)CC3)ccc2c1=O`, 2.99%; under `Cc1ccc(-c2noc(CC(c3ccccc3)c3ccccc3)n2)cc1`, 9.59% (active). Regarding `CC(C)(C)c1ccc(/C=C/C(=O)NC2CCS(=O)(=O)C2)cc1` (centres undefined), the inhibition was -1.15%.

Take `Cc1ccc(C(=O)NC(=S)Nc2ccc(N3CCOCC3)cc2)cc1`: the inhibition was 0.79%. Under `Cc1ccc(SCC(=O)Nc2ccc3c(c2)OCCO3)cc1` stands 0.6%; under `CC(C)(C)n1nnnc1C(c1cccs1)N(Cc1cccnc1)CC1CCCO1` (centres undefined), 4.18%. As for `O=C(/C=C/c1ccc2c(c1)OCO2)NCc1cn2cc(Cl)ccc2n1`, the inhibition was 3.64%. Under `COc1ccc(/C=C/C(=O)c2ccc(NS(=O)(=O)c3ccc(C)cc3)cc2)cc1O` stands 11.1% (active); under `Cc1c(C=O)n(C)n(-c2ccccc2)c1=O`, 2.38%; under `CC1=C/C(=N\S(=O)(=O)c2ccccc2)C(C(C)C)=CC1=O`, 3.57%. Turning to `N#CC(=C1CCCC1)c1nc(-c2ccc(Cl)cc2)cs1`, the inhibition is 9.11% (active).

As to `CCOC(=O)CSc1nnc(-c2cccc(Br)c2)o1`, the inhibition was -0.68%.

For `O=C(NCCOc1ccccc1Cl)C(=O)Nc1ccccc1`, the inhibition was 4.17%. Under `COCCNC(=O)NC(=O)COC(=O)C1(c2ccc(Cl)cc2)CC1` stands 0.14%; under `Cc1cc2ccccc2n1CCC(=O)O`, -0.54%; under `O=C(c1cc2sccc2n1Cc1ccc(F)cc1)N1CCc2ccccc21`, 2.22%. Regarding `O=C(CCC(=O)c1cccs1)NCc1ccccc1`, the inhibition was 1.52%. For `Cc1ccc(CN2CCN(Cc3cn(C)nc3-c3ccccc3)CC2CCO)o1` (centres undefined) the value was 0.52%; for `O=C(NCCc1ccc(F)cc1)c1n[nH]c2ccccc12`, -0.97%. Under `O=C(NCc1ccccc1)C1CCCN(c2nc3ccsc3c(=O)s2)C1` (centres undefined) stands 3.39%; under `COc1ccc(CN(Cc2ccco2)S(=O)(=O)c2ccc(S(=O)(=O)N3CCCC3)cc2)cc1`, 9.77% (active); under `COc1ccc(NS(=O)(=O)c2ccc(NC(C)=O)cc2)cc1OC`, 1.03%. For `CCNC(=O)NC(=O)C(C)OC(=O)C1CCN(S(=O)(=O)c2ccccc2F)CC1` (centres undefined) the value was -0.96%. For `CC(=O)c1cc(-c2ccccc2)n(CCC(=O)NC2CCCCCC2)c1C`, the inhibition is 8.76% (active). On to `COC(=O)[C@H](Cc1ccccc1)NC(=O)[C@@H]1C[C@H]1[C@@H](NC(=O)OCc1ccccc1)c1ccccc1`, for which the inhibition is 1.21%. For `O=C(CSc1nc2ccccc2[nH]1)N/N=C/C=C\c1ccccc1[N+](=O)[O-]`, the inhibition was 0.9%. Take `CCCSc1nc2c(c(=O)n(C)c(=O)n2C)n1Cc1ccc(C)cc1`: the inhibition was 8.43% (active). Under `O=C(CCC(=O)OCC(F)(F)C(F)F)NCc1ccccc1` stands -0.39%. Under `COC(=O)Cc1ccc(N(Cc2ccccc2F)S(=O)(=O)c2ccc(Br)cc2)cc1` stands 6.05%; under `COc1ccc(-c2nnc(SC(=O)N3c4ccccc4Sc4ccccc43)o2)cc1`, 8.49% (active).

As to `Cc1sc2nc(CSCC(=O)Nc3c(Cl)cccc3Cl)[nH]c(=O)c2c1C`, the inhibition was 4.58%. Regarding `CCCCNC(=O)CSc1nc2ccc(NC(=O)CSc3nnc(COc4ccccc4C)n3C)cc2s1`, the inhibition is 6.51%. For `CCOC(=O)CC1C(=O)NCCN1C(=O)COc1ccc(Br)cc1C` (centres undefined) the value was -0.4%. Regarding `CCNC(=S)N(CCc1c(C)[nH]c2ccc(C)cc12)Cc1ccco1`, the inhibition was 9.53% (active). For `CC(=O)C1C(c2ccc(Cl)cc2)c2c(n[nH]c2C)CC1(C)O` (centres undefined) the value was -0.49%; for `Cc1cccn2c(CN(C)C3CCCc4ccccc43)c(C(=O)N3CCOCC3)nc12` (centres undefined), 1.88%; for `O=[N+]([O-])c1ccc2oc(-c3cccc(O)c3)nc2c1`, 13.2% (active).

As to `COc1ccc2c(c1)CCc1c(C(=O)N3CCc4ccccc4C3)noc1-2`, the inhibition was 12.2% (active). For `COc1ccc(C(=O)C[n+]2ccc(C)cc2)cc1`, the inhibition is 0.48%. For `CCOC(=O)c1sc2nc(C)nc(SCC(N)=O)c2c1C` the value was 1.57%. For `O=C(NC1CC1)c1ccc(-c2ccccc2)cc1` the value was 1.25%; for `Cc1ccc(-c2noc(CSc3nnc(-c4ccncc4)n3-c3ccc(F)cc3)n2)cc1`, 2.42%. For `O=C1c2ccccc2C(=O)N1CCCc1nc(-c2ccccc2)no1` the value was 3.93%; for `COc1ccc(NS(=O)(=O)c2ccc(NC(=S)NC(=O)CC(C)C)cc2)cc1`, 9.99% (active); for `Cc1nn(-c2ccccn2)c2c1C(c1ccncc1)C1=C(CC(C)(C)CC1=O)N2` (centres undefined), -0.66%. In the case of `CCCCC(=O)Nc1cc(C)c2c(=O)oc3ccccc3c2n1`, the inhibition was 7.85%. For the molecule `CCC(=O)Nc1c(S(=O)(=O)c2ccccc2)c2nc3ccccc3nc2n1Cc1ccccc1`, the inhibition is 2.78%. Consider `COc1cccc(CNn2cn[nH]c2=S)c1OCc1ccccc1`, for which the inhibition is 1.01%.

As to `CCc1ccc(/C=C2\SC(N3CCOCC3)=NC2=O)cc1`, the inhibition is 2.12%.

As to `CCCNC(=O)OC[C@H]1O[C@H](CCO/N=C/[C@@H](NS(=O)(=O)c2ccc(C)cc2)[C@H](C)/C=C/CC(=O)OC)C=C[C@@H]1Oc1ccc(OC)cc1`, the inhibition is 14.8% (active). Turning to `CCCCN(C(=O)c1ccc(OC(F)(F)F)cc1)c1c(N)n(CCC)c(=O)[nH]c1=O`, the inhibition is 1.93%. Turning to `O=C(CCC(=O)OCc1cccc(C(=O)Oc2ccccc2)c1)Nc1cccc2ccccc12`, the inhibition was 15.2% (active).

With `CCC/C=C(\CCC)C(NC(=O)Cc1ccccc1)c1ccc(C(=O)OC)cc1` (centres undefined), the inhibition is 8.71% (active). For `C=CCn1c(CNC(=O)c2ccco2)nnc1SCC(=O)c1ccc(OC)cc1` the value was -1.14%; for `CSc1nc2ccc(NC(=O)c3c(F)cccc3F)cc2s1`, 4.89%; for `COc1cccc(CN2CCNC(=O)C2CC(=O)N(C)CCc2ccccn2)c1` (centres undefined), 0.39%.

With `CN(C)S(=O)(=O)c1cccc(NC(=O)COC(=O)c2cc(=O)[nH]c(=O)[nH]2)c1`, the inhibition was 0.97%.

For `CCOC(=O)C1=C(C)N=c2s/c(=C\C(=O)OC)c(=O)n2C1c1ccc(OC)cc1` (centres undefined), the inhibition was 2.7%. Regarding `O=[N+]([O-])c1cc(S(=O)(=O)Nc2cccc(Cl)c2)ccc1N=Nc1c(O)[nH]c2ccccc12`, the inhibition is 7.97%. Take `CC(=O)Nc1ccc(S(=O)(=O)Nc2ccc(-c3ccc4nnc(C)n4n3)cc2)cc1`: the inhibition was 1.24%. Under `COc1ccccc1-n1c(=S)[nH]c2c(sc(=S)n2-c2ccc(C)cc2C)c1=O` stands 9.12% (active). For `O=C(O)/C=C/C(=O)NNc1ccc([N+](=O)[O-])cc1`, the inhibition was 0.13%.

Consider `Fc1ccccc1Cn1cnc(NC(=S)NCCc2ccccc2)n1`, for which the inhibition is 6.41%.

In the case of `CN(C)S(=O)(=O)c1cccc(NC(=O)COC(=O)/C=C/c2cccs2)c1`, the inhibition is 0.87%. Under `CCc1ccc(NC(=O)C(C)OC(=O)/C=C/c2cccc([N+](=O)[O-])c2)cc1` (centres undefined) stands 2.92%; under `CCOC(=O)C(C)n1nc(-c2ccccc2)c2ccccc2c1=O` (centres undefined), 0.13%.

Turning to `Cc1cccc(CSc2nnc(C)c(=O)n2N)c1`, the inhibition is 0.13%.

Turning to `CCC(C(=O)OCC(=O)Nc1ccccc1-c1ccccc1)c1ccccc1` (centres undefined), the inhibition was 6.39%. With `Oc1c(Cl)cc(Cl)c(Cl)c1Cc1c(O)c(Cl)cc(Cl)c1Cl`, the inhibition was 12% (active). Under `CCc1ccccc1NC(=S)N(CCN1CCCCCC1)Cc1ccco1` stands -0.63%; under `Cc1ccc(COc2ccc(/C=N/NC(=O)CN3CCCCC3)cc2)cc1`, 0.5%; under `C#CCOCCOCCOCCNc1nc(N2CCN(C(=O)[C@H](C(C)C)n3cc(CCO)nn3)CC2)nc(N2CCN(C(=O)[C@H](C(C)C)n3cc(CCO)nn3)CC2)n1`, 1.36%. For `COc1cc(N/C=C2\CC(=O)NC(C)=C2C#N)cc(OC)c1OC` the value was 2.13%; for `Cc1n[nH]c(=O)n1-c1ccc(C(C)C)cc1`, 0.86%; for `COc1cccc(NC(=S)NCc2ccccn2)c1`, 2.63%.

In general, inhibition refers to the drop in the measured response relative to a control, in per cent.

For the origin of these results see PubChem BioAssay AID868 (SRMLSC, 2007).
